# Experimental data taken from PubChem BioAssay AID602314 (ICCB-Longwood Screening Facility, Harvard Medical School, 2012).
# About 110 (0.13%) of roughly 84,000 compounds were called active. This is one part of a sample in which actives are shown more often than they occur. Unmarked numbers belong to inactive results. No stated cut-off is given here; in the data, active means inhibition above about 30% (passing the limit was not always enough); inactive means the rest.
# Test system: MgrA (MarR family transcriptional regulator), Staphylococcus aureus Newman
# Assay: S. aureus MgrA activity modulators, primary screen, biochemical, S. aureus Newman, fluorescence polarization (AID 602314);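 further: 0% = protein plus DNA without compound and 100% = DNA alone without protein; higher means less MgrA bound to DNA so lower polarization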
# Details: MgrA-DNA binding, active compounds read high, concentration not given here
row,SMILES,inhibition
1,Cc1ccc(-c2noc(CN(C)C(=O)Nc3ccc(Cl)cc3)n2)cc1,0.05%
2,CCOc1ccc(CC(C(=O)O)C(=O)O)cc1,0.1%
3,S=C(Nc1ccc2[nH]ccc2c1)NC1CC2C=CC1C2 (configuration not stated),-0.05%
4,N#CCCN(C1CCCCC1)S(=O)(=O)c1ccc(Br)cc1,-0.95%
5,Cc1ccc(C(=O)OCC2OC(C#N)CC2OC(=O)c2ccc(C)cc2)cc1 (configuration not stated),-3.65%
6,CSc1ncc(C(N)=O)c(N)n1,-4%
7,CC(=O)Oc1ccc(C2NC(C(=O)O)CS2)cc1 (configuration not stated),-3.3%
8,O=C(COc1ccc(C2Nc3cccc4cccc(c34)N2)cc1)Nc1ccccc1,1.95%
9,COc1cccc(O)c1C(=O)NCC(=O)O,-1.1%
10,CC1CCCCN1C(=O)c1ccccc1F (configuration not stated),-1.4%
11,CCC(=O)Nc1cc(NC(=O)c2ccco2)ccc1C,-1.65%
12,O=C(NN=c1c(=O)c2ccccc2c1=O)c1ccncc1,1.9%
13,CCN(CC)S(=O)(=O)c1cc2c3c(c1)c(C)cc(=O)n3CCC2,0.85%
14,CC1(C)CC(=O)C2=C(C1)OC1=C(C(=O)CC(C)(C)C1)C2c1cn(Cc2ccc(Cl)cc2Cl)nc1-c1ccccc1,-0.5%
15,O=C(N/N=C/C1CC=CCC1)c1ccccc1 (configuration not stated),2.3%
16,Cc1cc(C)cc(C(=O)OCC(=O)Nc2cccc(C(F)(F)F)c2)c1,3.35%
17,O=C1NC(=S)N(c2ccc(Br)cc2)C(=O)/C1=C/c1ccsc1,24.2%
18,CCOC(=O)c1cccn1-c1ncc(C(F)(F)F)cc1Cl,-1.2%
19,Cc1ccccc1CNCc1cccs1,-3.4%
20,CCN1CCCc2cc(CN(CCN3CCOCC3)C(=S)Nc3c(C)cc(C)cc3C)ccc21,4.95%
21,COc1ccccc1Nc1n[nH]c(=S)n1C(=O)c1cccs1,2.9%
22,CC(C)(C)c1ccc(NC(=O)COC(=O)c2ccc(F)cc2F)cc1,4.8%
23,Cc1cccc(CN2C(=O)CSc3nc(C)cc(C)c32)c1,-0.45%

row,SMILES,inhibition
1,Cc1nc2onc(OCC(=O)OCc3ccccc3)c2c(C)c1C,0.6%
2,O=C(OC(C(=O)c1ccccc1)c1ccccc1)c1cccc(O)c1 (configuration not stated),-1%
3,N#C/C(=C\C=C\c1ccccc1)c1nc2ccccc2[nH]1,9.2%
4,COc1ccc(O)c(/C=N/NC(=O)c2ccn(Cc3ccc(Cl)cc3)n2)c1,2.4%
5,COc1ccc(CC(NC(C)=O)C(=O)O)c(Cl)c1OC (configuration not stated),-0.7%
6,O=C(O)C1=Cc2sc3c(c2CS1)CCCC3,72.7% (active)
7,Cc1cc(C)c(C(=O)N2CCCCC2C)c(C)c1 (configuration not stated),-0.7%
8,O=c1c2c3c(sc2ncn1Cc1nn[nH]n1)CCCC3,-0.2%
9,CC(C)(C)C/C(=N/O)c1ccccc1,0.2%
10,CC1CN(S(=O)(=O)c2ccc3c4c(cccc24)C(=O)N3)CC(C)O1 (configuration not stated),0.25%
11,Cc1nc(SCSc2nc3ccccc3s2)nc2c1CCCC2,0.6%
12,NC(=S)C1(c2ccc(Cl)cc2Cl)CC1,-0.5%
13,Cc1ccc(Nc2cc([Se]c3ccccc3)c(N)c3c2C(=O)c2ccccc2C3=O)cc1,-3.2%
14,O=C1CSC(=S)N1c1ccc(Oc2ccc(Cl)cc2)cc1,-2.4%
15,CSc1n[nH]c(-c2ccc(Cl)cc2)c1C#N,-2.1%
16,C=CCNC(=O)c1cc(-c2ccccc2O)on1,0.8%
17,O=c1[nH]c(O)c(C=NCCCn2ccnc2)c(=O)[nH]1,5.6%
18,O=[N+]([O-])c1cc(C(F)(F)F)cc([N+](=O)[O-])c1Oc1ccc(Cl)cc1Cl,3.2%
19,CC1=C(C(=O)OCCOC(C)C)C(c2ccccc2OCc2ccccc2)NC(=O)N1 (configuration not stated),-4.9%
20,COc1ccc(-c2ccc(/C=c3\sc4nc5cc(C)c(C)cc5n4c3=O)o2)c([N+](=O)[O-])c1,0.8%
21,CN(Cc1ccccc1)C(=O)c1cccc(-c2nnc(-c3ccccc3)o2)c1,1.3%
22,CSc1noc(-c2ccc(C(C)(C)C)cc2)c1C#N,4.25%
23,O=C(O)c1ccccc1Cc1cccs1,-3.8%

row,SMILES,inhibition
1,COc1ccc2nc(SCC(=O)c3ccc(Cl)c(Cl)c3)[nH]c2c1,-2.6%
2,Cc1cccc(OCC(=O)N2CCc3ccccc32)c1,0.6%
3,Cc1[nH]ncc1-c1ccccc1,-1.4%
4,O=C(O)c1ccc(Cl)cc1N=Cc1nc(-c2ccc(Br)cc2)oc1O,-0.9%
5,CCCCn1c(SCC(=O)N(C(C)C)C(C)C)nc2c1c(=O)n(C)c(=O)n2C,0.4%
6,CN(C(=O)CSc1nncc(=O)[nH]1)c1ccccc1,-1.65%
7,Cc1ccc2c(c1)c1c(n2CC(O)CNCc2ccccc2)CCCC1 (configuration not stated),-1.7%
8,C=CCNC(=O)c1cc(Br)cs1,0.6%
9,C=CCNC(=O)c1ccc2nc(-c3ccco3)c(-c3ccco3)nc2c1,59.2% (active)
10,CCCc1c(C)nc2c(C)cccc2c1SCCC(=O)O,0%
11,O=C(CC1CCCCC1)NCc1ccco1,1.25%
12,O=C(c1ccco1)N1CCN(c2cnn(-c3ccccc3)c(=O)c2Cl)CC1,-0.95%
13,CSC(=Nc1ccccc1F)Nc1ccccc1F,-2.5%
14,O=C(Nc1ccccc1C(=O)N1CCCC1)Oc1ccccc1,-0.95%
15,O=C1CCCN1c1ccc(OC(F)(F)F)cc1,-1.5%
16,COc1ccc2[nH]c(=O)c(CN(Cc3ccc(C)cc3)C(C)=O)cc2c1,3.85%
17,O=[N+]([O-])c1ccc(Oc2cccc(Cl)c2)nc1,-0.6%
18,CSc1nsc(SCC(=O)OC2CC(C)CCC2C(C)C)n1 (configuration not stated),0.7%
19,COc1ccccc1N1C(=O)C(=Cc2ccco2)C(=O)N(c2ccccc2OC)C1=O,2.2%
20,CCOc1ccc(NC(=O)c2cc(-c3ccc(OC)c(OC)c3)nc3ccccc23)c([N+](=O)[O-])c1,-1.4%
21,COc1cccc(CC(=O)Nc2ccc(-c3csc(C)n3)cc2)c1,-0.65%
